Unmarked numbers belong to inactive results. Inconclusive results are not listed. Activity calls are given as the source filed them. Calls come from the whole dose curve; as a rule, active = well fitted curve in the direction sought with a large enough effect; inconclusive = small, poorly fitted or top-dose-only effect, or another doubt; inactive = no such curve, though single readings can be large; an effect the other way counts as inactive or inconclusive.

Assay [1] is described as follows: qHTS of pediatric cancer cell lines to identify multiple opportunities for drug repurposing: Confirmatory screen for OHS-50 cells (AID 1347128).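 Note: compound exposure lasted 48 h at 37 degrees C; nearly all actives have a fitted effect of over 55% in size.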 Note: potency is the fitted concentration of half-maximal effect. In short, it runs like this: (§1)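 Cells (500-1,000/well) rested 5 h, then received compounds for 48 h; metabolically active cells were measured by CellTiter-Glo luminescence. Final concentrations spanned up to 46 µM (MIPE, 11-point) or 0.59 nM-46 µM (NPC, 8-point) in primary screens, 11-point in follow-ups.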
(In general: In qHTS, concentration-response curves come from the screen itself.)

The test system of assay [2] is Zika virus NS2B-NS3 protease. The assay is described as follows: Primary screen GU AMC qHTS for Zika virus inhibitors (AID 1347154).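 For activity change, negative = inhibition: 0% = no-inhibitor control and -100% = no-enzyme control.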 Note: nearly all actives have a fitted effect of over 70% in size. Note: potency is the fitted concentration of half-maximal effect. The gist of the method: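 Fluorogenic AMC-substrate cleavage by noncovalent NS2B-NS3 protease complex (25 nM, pH 8.0 Tris buffer with Tween 20) followed for 15 minutes at room temperature (~20% conversion). Percent inhibition from ex340/em450 signal change, fitted by 4-parameter Hill equation.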

Assay [3] relates to Zika virus NS2B-NS3 protease (unlinked complex). The assay is described as follows: Primary screen GU Rhodamine qHTS for Zika virus inhibitors: Unlinked NS2B-NS3 protease assay (AID 1347159). For activity change, negative = inhibition: % is set by controls: 0 for no effect and ±100 for the full control effect. Note: nearly all actives have a fitted effect of over 60% in size. Note: potency is the fitted concentration of half-maximal effect. The gist of the method: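 Percent inhibition came from the 15-min rise in Rhodamine110 fluorescence (1.5 microM substrate, ~15% conversion), normalized to no-inhibitor and no-enzyme wells and Hill-fitted. Unlinked protease, 25 nM, pH 8.0 Tris buffer; compounds up to 114 microM, 15-min preincubation.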

Assay [4] deals with Zika virus NS2B-NS3 protease (linked construct). Put plainly: Primary screen NINDS Rhodamine qHTS for Zika virus inhibitors (AID 1347160). Note: nearly all actives have a fitted effect of over 55% in size. The gist of the method: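 Rhodamine110-peptide cleavage (1.5 µM substrate) by 25 nM linked NS2B-NS3 enzyme at pH 8.0 (Tris, Tween 20), after 15 min RT preincubation with compounds; 15-min fluorescence change normalized to controls and Hill-fitted.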

Assay [5] deals with Furin (Homo sapiens) (UniProt P09958). The assay is described as follows: Furin counterscreen qHTS for Zika virus inhibitors (AID 1347149).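 For activity change, negative = inhibition: purified recombinant full-length human furin enzyme at 5 nM; fluorescence gain from furin cutting a BOC-RVRR-AMC peptide substrate over 15 min; top concentration of the series differs between compounds; plate controls were no-inhibitor control for no effect and no-enzyme control for full effect.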 Note: nearly all actives have a fitted effect of over 70% in size. Note: potency is the fitted concentration of half-maximal effect. The gist of the method:
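Counterscreen measures cleavage of 2 microM BOC-RVRR-AMC, below its ~15 microM Km, by 5 nM full-length human furin at pH 7.0 after a 15-min compound preincubation. Inhibition derives from the 15-min fluorescence increase at 37C.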
(Counterscreens check selectivity or assay interference.)

The nature of assay [6]: Confirmatory screen NINDS Rhodamine qHTS for Zika virus inhibitors (AID 1347161).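 Note: purified Zika NS2B-NS3 protease with linked NS2B cofactor domain and Rhodamine110 peptide substrate; series mostly up to about 110 µM; plate controls were no-inhibitor control for no effect and no-enzyme control for full effect; nearly all actives have a fitted effect of over 60% in size.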 The gist of the method: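 Enzyme (25 nM, linked NS2B-NS3) was preincubated 15 min with compound in 10 mM Tris-HCl pH 8.0, 0.01% Tween 20. Rhodamine110 substrate (1.5 microM) was then added and fluorescence read at start and after 15 min.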
The nature of assay [7]: Vero cells viability qHTS for Zika virus inhibitors (AID 1347167). Note: % is set by controls: 0 for no effect and ±100 for the full control effect. The gist of the method: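 Luminescent ATP readout (CellTiter Glo) after 30 min at 37 degrees C gives viability; cells in DMEM + 4% FBS were treated 24 to 48 hours with compound, following overnight attachment.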
Assay [8] is described as follows: qHTS of pediatric cancer cell lines to identify multiple opportunities for drug repurposing: Confirmatory screen for SK-N-SH cells (AID 1347129).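 Note: cells exposed to compound for 48 h before viability read; plate controls were DMSO for no effect and bortezomib control for full effect; nearly all actives have a fitted effect of over 60% in size.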 In short, it runs like this: as §1
Assay [9] deals with N-terminal Xaa-Pro-Lys N-methyltransferase 1 (Homo sapiens) (UniProt Q9BV86). The assay is described as follows: qHTS Assay for Inhibitors of N-terminal methyltransferase 1 (NTMT1): LOPAC validation of the NTMT1 SAHH-coupled ThioGlo3 Assay (AID 1347143).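 Note: SAH from peptide methylation measured as thiol fluorescence via SAHH coupling and ThioGlo3; % is set by controls: 0 for no effect and ±100 for the full control effect; nearly all actives have a fitted effect of over 70% in size.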 In short, it runs like this:
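NTMT1 125nM + cpds (various conc.), 1 min RT; add SAM 100uM/SAHH 10uM/ThioGlo3 15uM (addition mix). SAHH-coupled thiol detection, Ex340/Em450, t0 and 30 min RT; signal normalized to background. LOPAC 1280-cpd pilot.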

For assay [10], the system named is Zika virus NS2B-NS3 protease (unlinked). The assay is described as follows: Optimization of GU AMC qHTS for Zika virus inhibitors: Unlinked NS2B-NS3 protease assay (AID 1347151).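 For activity change, negative = inhibition: series mostly up to about 52 µM; 0% = no-inhibitor control and -100% = no-enzyme control.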 Note: nearly all actives have a fitted effect of over 80% in size. Note: potency is the fitted concentration of half-maximal effect. In short, it runs like this: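 Noncovalent complex of NS2B hydrophilic domain and NS3 protease domain, 25 nM final, in 10 mM Tris-HCl pH 8.0, 0.01% Tween 20. AMC fluorescence change over 15 min at room temperature was fitted to a 4-parameter Hill equation.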

For assay [11], the system named is Zika virus NS2B-NS3 protease (unlinked complex). Put plainly: Confirmatory screen GU AMC qHTS for Zika virus inhibitors (AID 1347153).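 Note: percent inhibition with 0% = no inhibitor control and 100% = no enzyme control; nearly all actives have a fitted effect of over 70% in size.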 In short, it runs like this:
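Compounds were preincubated 15 min at room temperature with 25 nM noncovalent NS2B-NS3 protease at pH 8.0; AMC substrate added at 10 microM and 15-min fluorescence gain (340/450 nm) converted to percent inhibition, fitted 4-parameter.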

Assay [12] addresses Lysine-specific demethylase 5B (Homo sapiens) (UniProt Q9UGL1). Put plainly: Optimization screen for KDM5B Histone Demethylases FDH coupled qHTS against the LOPAC library (AID 1347166). Note: 0% is about no effect. In short, it runs like this: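 KDM5BDeltaAP (200nM final) in 50mM HEPES pH 7.5, 0.01% Tween-20 was preincubated with compound for 10 min at room temperature. A substrate mix of 12.5uM H3K4Me3, 25uM a-ketoglutarate, ascorbate, Fe2+, NAD+ and formaldehyde dehydrogenase was then added. NADH fluorescence (340/450 nm) was read initially and after 30 min.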

The nature of assay [13]: Tertiary RLuc qRT-PCR qHTS assay for Zika virus inhibitors (AID 1347169). Note: top concentration of the series differs between compounds; % is set by controls: 0 for no effect and ±100 for the full control effect; nearly all actives have a fitted effect of over 55% in size. The gist of the method: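 Vero cells (1,000 per well) plated overnight at 37 degrees C, treated with compound in DMSO, then infected with recombinant ZIKV-RLuc (Cambodian) at MOI 1-2 for 48-72 hrs. Live-cell Renilla luciferase substrate added; luminescence read after 1-1.5 hrs.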
(Quantitative PCR measures a nucleic acid by following its amplification.)

A short description of assay [14]: qHTS to identify inhibitors of the type 1 interferon - major histocompatibility complex class I in skeletal muscle: primary screen against the NCATS LOPAC collection (AID 1347405).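 Note: lytic HiBiT luminescence reporting HLA-B protein level; % is set by controls: 0 for no effect and ±100 for the full control effect.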 In short, it runs like this: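 After 24 h at 37 C with compounds (7-point, 1:4.3 dilutions, 46 uM top final) plus 4 ng/ml IFN-beta, luminescence from lytic HiBiT detection was measured. HLA-B*08:01 in C25cl48 myoblasts carried an endogenous C-terminal HiBiT tag; medium lacked dexamethasone.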

Assay [15] can be described thus: qHTS to identify inhibitors of the type 1 interferon - major histocompatibility complex class I in skeletal muscle: primary screen against the NCATS Pharmaceutical Collection (AID 1347407).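 Note: luminescence of HiBiT knocked into endogenous HLA-B as interferon-induced MHC class I level; % is set by controls: 0 for no effect and ±100 for the full control effect.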 In short, it runs like this:
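Immortalized human myoblasts (C25cl48) with HiBiT knocked into endogenous HLA-B*08:01 were stimulated with 4 ng/ml IFN-beta and treated with compounds (8-point, 1:5, top 46 uM final) for 24 h at 37 C; HiBiT lytic luminescence read.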

A short description of assay [16]: qHTS for inhibitors of adenylyl cyclases using a fission yeast platform: a pilot screen against the NCATS LOPAC library (AID 1347410).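 Note: plate controls were DMSO vehicle for no effect and DPI positive control for full effect.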 In short, it runs like this: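 S. pombe CHP2027 (AC9-GNAS-PDE4D2) carrying a PKA-repressed fbp1-GFP reporter was exposed to LOPAC compounds (final up to 57 µM) for 18 h at 30C in the dark, in EMM with histidine, lysine and uracil; GFP gain-of-signal read by laser scanning cytometry.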

N-terminal Xaa-Pro-Lys N-methyltransferase 1 (Homo sapiens), sequence (Q9BV86 whole entry, looked up): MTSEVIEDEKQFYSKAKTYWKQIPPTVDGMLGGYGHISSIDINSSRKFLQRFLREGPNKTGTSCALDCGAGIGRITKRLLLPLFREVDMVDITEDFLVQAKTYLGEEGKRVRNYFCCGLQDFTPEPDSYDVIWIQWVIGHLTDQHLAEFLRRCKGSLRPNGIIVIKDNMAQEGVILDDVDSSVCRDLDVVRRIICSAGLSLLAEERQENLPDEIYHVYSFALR
Lysine-specific demethylase 5B (Homo sapiens), sequence (Q9UGL1 whole entry, looked up): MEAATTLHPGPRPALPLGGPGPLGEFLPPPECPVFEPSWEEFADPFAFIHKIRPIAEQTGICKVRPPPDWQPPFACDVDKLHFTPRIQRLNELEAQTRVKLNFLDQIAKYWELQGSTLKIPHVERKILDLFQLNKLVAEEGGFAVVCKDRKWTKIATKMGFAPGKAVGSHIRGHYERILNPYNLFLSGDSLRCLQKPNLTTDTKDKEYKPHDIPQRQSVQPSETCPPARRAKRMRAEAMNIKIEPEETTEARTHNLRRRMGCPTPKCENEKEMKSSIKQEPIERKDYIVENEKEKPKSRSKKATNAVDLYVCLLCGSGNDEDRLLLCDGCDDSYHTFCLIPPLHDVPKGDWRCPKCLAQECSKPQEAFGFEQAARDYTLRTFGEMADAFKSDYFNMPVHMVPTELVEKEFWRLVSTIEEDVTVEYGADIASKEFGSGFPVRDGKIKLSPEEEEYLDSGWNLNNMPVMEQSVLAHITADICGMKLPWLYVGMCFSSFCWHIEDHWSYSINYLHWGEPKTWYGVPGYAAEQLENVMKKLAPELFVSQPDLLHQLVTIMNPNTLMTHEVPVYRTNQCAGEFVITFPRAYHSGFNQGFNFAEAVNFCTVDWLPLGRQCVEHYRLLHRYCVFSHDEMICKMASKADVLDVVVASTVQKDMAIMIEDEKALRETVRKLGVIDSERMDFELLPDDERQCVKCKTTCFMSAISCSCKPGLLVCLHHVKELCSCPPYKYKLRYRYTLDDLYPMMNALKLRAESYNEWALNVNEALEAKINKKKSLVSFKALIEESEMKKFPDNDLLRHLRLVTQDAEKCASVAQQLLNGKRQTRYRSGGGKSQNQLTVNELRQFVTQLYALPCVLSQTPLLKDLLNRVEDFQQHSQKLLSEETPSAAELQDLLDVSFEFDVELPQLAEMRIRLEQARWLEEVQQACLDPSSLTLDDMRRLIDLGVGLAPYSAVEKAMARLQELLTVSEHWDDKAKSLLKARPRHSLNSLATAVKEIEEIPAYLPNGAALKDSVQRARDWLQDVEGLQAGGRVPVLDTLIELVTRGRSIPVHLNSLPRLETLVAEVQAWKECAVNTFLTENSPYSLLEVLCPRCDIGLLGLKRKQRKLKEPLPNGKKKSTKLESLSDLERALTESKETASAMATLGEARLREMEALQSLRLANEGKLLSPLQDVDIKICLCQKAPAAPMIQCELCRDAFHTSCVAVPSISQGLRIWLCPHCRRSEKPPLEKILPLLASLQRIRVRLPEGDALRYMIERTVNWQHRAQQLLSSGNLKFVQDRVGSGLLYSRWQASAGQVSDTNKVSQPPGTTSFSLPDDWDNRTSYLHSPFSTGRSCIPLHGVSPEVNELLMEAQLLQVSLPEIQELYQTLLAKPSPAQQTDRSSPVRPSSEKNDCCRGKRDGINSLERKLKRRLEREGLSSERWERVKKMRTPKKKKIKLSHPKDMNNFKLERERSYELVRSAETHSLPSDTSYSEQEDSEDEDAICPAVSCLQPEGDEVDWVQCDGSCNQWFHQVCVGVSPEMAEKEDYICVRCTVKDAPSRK
Furin (Homo sapiens), sequence (P09958 whole entry, looked up): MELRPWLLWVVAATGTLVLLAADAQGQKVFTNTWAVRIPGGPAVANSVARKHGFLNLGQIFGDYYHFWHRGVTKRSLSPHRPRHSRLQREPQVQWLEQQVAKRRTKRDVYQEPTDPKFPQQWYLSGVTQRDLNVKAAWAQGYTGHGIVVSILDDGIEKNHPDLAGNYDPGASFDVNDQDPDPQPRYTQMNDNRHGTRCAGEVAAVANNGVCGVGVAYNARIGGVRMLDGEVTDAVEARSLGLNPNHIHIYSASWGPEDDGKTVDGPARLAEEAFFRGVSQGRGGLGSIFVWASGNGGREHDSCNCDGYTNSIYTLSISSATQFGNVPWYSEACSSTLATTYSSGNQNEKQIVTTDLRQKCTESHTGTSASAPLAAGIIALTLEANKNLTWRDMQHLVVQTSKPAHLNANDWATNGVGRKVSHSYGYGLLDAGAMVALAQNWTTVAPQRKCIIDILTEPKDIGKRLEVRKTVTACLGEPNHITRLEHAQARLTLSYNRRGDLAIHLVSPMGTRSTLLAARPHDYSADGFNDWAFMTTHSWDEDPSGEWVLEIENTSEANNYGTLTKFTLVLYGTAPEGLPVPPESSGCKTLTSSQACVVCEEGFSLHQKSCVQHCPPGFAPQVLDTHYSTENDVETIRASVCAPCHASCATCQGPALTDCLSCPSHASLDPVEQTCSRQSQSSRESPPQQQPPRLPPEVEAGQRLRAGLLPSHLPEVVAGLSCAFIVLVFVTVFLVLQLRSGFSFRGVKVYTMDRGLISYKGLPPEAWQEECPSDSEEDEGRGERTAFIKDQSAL

In the case of `CNCc1ccc(-c2[nH]c3cc(F)cc4c3c2CCNC4=O)cc1`, the Potency entry in assay [1], in assay [3] and in assay [4] was “inactive” in each case. Further, the Potency in assay [2] was 24.1 µM (active).

With `COCC(=O)NCC=Cc1ccc2ncnc(Nc3ccc(Oc4ccc(C)nc4)c(C)c3)c2c1`, the Potency in [1] was 42.7 µM (active); in assay [5], 30.3 µM (active). For the same compound, in assay [6], the Potency result was “inactive”. For the same compound, in assay [7], the outcome was inactive.

Consider `CCOc1ccn(-c2ccc(F)cc2)c(=O)c1C(=O)Nc1ccc(Oc2ccnc(N)c2Cl)c(F)c1`, for which the Potency entry in [8], in [2], in assay [3] and in assay [4] was “inactive” each time.

Consider `CCN(CC)CCCC(C)Nc1ccnc2cc(Cl)ccc12` (centres undefined), for which the Potency result in assay [1], in [8], in [9], in assay [5], in [11] and in assay [2] was “inactive” each time. The Potency result in [6], in [13] and in [14] was “inactive” in each case. In addition, the Potency in [10] was 15 µM (active). In [3], the activity change, negative = inhibition was 52.4% [at 19.1 µM]. Moreover, in assay [4], the outcome is “inactive [at 10.7 µM]”. Also, the result in assay [12], in [7] and in assay [15] was inactive.

`O=C(NOC[C@H](O)CO)c1ccc(F)c(F)c1Nc1ccc(I)cc1F`: the Potency entry in [1] and in assay [2] was “inactive” each time. Further, in [3], the Potency is 22.4 µM (active).

`CS(=O)(=O)c1ccc(C(=O)Nc2ccc(Cl)c(-c3ccccn3)c2)c(Cl)c1`: the Potency entry in assay [1], in assay [8], in [3] and in assay [4] was “inactive” in each case.

`Cc1oncc1C(=O)Nc1ccc(C(F)(F)F)cc1`: the Potency result in assay [1], in assay [8], in [9], in [10] and in [2] was “inactive” each time. Besides, the result in [12] and in assay [16] was inactive.

On to `NC(=O)c1cnccn1`, for which the Potency result in assay [9], in [10], in assay [2] and in assay [14] was “inactive” each time. The call in [12], in assay [15] and in assay [16] was inactive.

With `Cc1ccc(N(CC2=NCCN2)c2cccc(O)c2)cc1`, the Potency entry in assay [9], in [10], in assay [2] and in [14] was “inactive” in each case. The compound was called inactive in [12], in [15] and in assay [16].

As for `Nc1ccc(S(=O)(=O)Nc2ccnn2-c2ccccc2)cc1`, the Potency entry in [9], in [10], in assay [2] and in assay [14] was “inactive” in each case. For the same compound, the outcome in assay [12], in assay [15] and in assay [16] was inactive.

For `O=C1CCc2cc(OCCCCc3nnnn3C3CCCCC3)ccc2N1`, the Potency result in [9], in assay [10], in [2] and in [14] was “inactive” throughout. Also, the compound was called inactive in assay [12], in [15] and in [16].

`c1ccc([C@H]2CN3CCSC3=N2)cc1`: the Potency entry in [9], in assay [10], in assay [2] and in assay [14] was “inactive” each time. For the same compound, the call in assay [12], in assay [15] and in assay [16] was inactive.

For `CC(C)C[C@H](NC(=O)[C@@H](O)[C@H](N)Cc1ccccc1)C(=O)O`, the Potency result in [9], in assay [10], in assay [2] and in [14] was “inactive” each time. Also, the result in [12] and in assay [16] was inactive.

In the case of `OC(CCN1CCCCC1)(c1ccccc1)C1CC2C=CC1C2` (centres undefined), the Potency entry in assay [9], in [10], in assay [2] and in assay [14] was “inactive” each time. Also, the compound was called inactive in assay [12], in assay [15] and in [16].

Values taken from PubChem BioAssay (NCATS).
